High-throughput results as filed in PubChem.
aSyn UTR act: Activators via SNCA 5'UTR binding, MLPCN. alpha-synuclein 5'UTR reporter, activators screen. activity score, % (tested at 7.5 µM), hits read low. 300,000 compounds, 7.1% hits; in the data active means activity score below about -60%
* hit, by the source's call. Only a sample is shown.

SMILES | aSyn UTR act
Cc1occc1C(=O)OCC(=O)Nc1ccc(F)cc1 | -62.3*
COC(=O)c1ccccc1NC(=O)CSc1nnc(-c2ccc(C)cc2)o1 | -129.8*
COc1cccc(C(=O)NNC(=O)c2ccccc2)c1 | -112.7*
Cc1c(O)ccc(C(=O)COc2ccc(F)cc2)c1O | -153.7*
Cc1cc(NC(=O)c2sc3ccccc3c2O)no1 | -64.4*
Cc1ccc(C(=O)N/C(=C\c2ccc(-c3ccc(Cl)cc3)o2)C(=O)NCCCN(C)C)cc1 | 56.8
O=C(c1cc2cc(Br)ccc2o1)N1CCCCC1 | -146.3*
COc1cccc(NC2SC(=O)N(c3ccccc3)C2=O)c1 (stereo not given) | -97.0*
CCOC(=O)c1ccc(NC(=O)C2CCCO2)cc1 (stereo not given) | -98.7*
COc1cc(-c2noc(C)c2C#Cc2ccsc2)cc(OC)c1OC | 68.8
O=C(/C=C/c1ccccc1[N+](=O)[O-])Nc1cccnc1 | -122.9*
CC(C)Cc1cc(C(=O)Nc2ccc(Br)cc2)no1 | -137.1*
COc1cc(C(=O)Nc2ccc3ccccc3c2)cc(OC)c1OC | 88.5
CCCn1nnc(NC(=O)c2ccc3c(c2)OCO3)n1 | -89.8*
COc1ccc2oc(=Nc3cc(F)ccc3F)c(C(N)=O)cc2c1 | -176.0*
COc1ccc(-c2nnc(SCC(=O)Nc3cccc(Cl)c3)o2)cc1 | -179.0*
CC(=O)Nc1cccc(-c2csc(Nc3ccccn3)n2)c1 | -120.0*
COc1ccc2c(c1OC)C(=O)N1c3ccccc3C(=O)N(c3ccccc3F)C21 (stereo not given) | 60.6
COc1ccc(OC)c(Nc2cc(C)nc3ccc(C)cc23)c1 | 62.9
O=C(ONc1ccc(N=NC(=O)c2ccccc2O)cc1)c1ccccc1 | -85.8*
Clc1ccc(-c2cnc(Oc3ccccc3)nc2)cc1 | -215.6*
COc1ccc(NC(=O)c2cnn(-c3ccccc3)c2C)cc1 | -62.0*
COc1cccc(NC(=O)c2ccccc2Br)c1 | -105.7*
COc1cccc(Nc2nc(-c3cccc(N4C(=O)c5ccccc5C4=O)c3)cs2)c1 | -62.0*
O=C1C2C3C=CC(C4CC34)C2C(=O)N1/N=C/c1ccc([N+](=O)[O-])s1 (stereo not given) | -84.9*
SMILES | aSyn UTR act
CCCc1ccc(-c2cc(NC(=O)CSc3n[nH]c(N)n3)n(-c3ccccc3)n2)cc1 | -141.4*
O=C(CSc1ccc(Cl)cc1)N1CCOCC1 | -69.2*
C/C(=N\Nc1nnc2c3ccccc3n(C)c2n1)c1ccc(C)o1 | -84.9*
O=[N+]([O-])c1ccc(Sc2n[nH]c(-c3ccccc3)n2)nc1 | -73.0*
CCOC(=O)c1[nH]c2c(c1C)C(=O)CC(c1ccco1)C2 (stereo not given) | 73.3
Cc1nc2ccc(N)cc2c(=O)n1Cc1ccc(Cl)cc1 | -74.2*
COc1ccc(NC(=O)c2cc3ccccc3oc2=O)c(OC)c1 | -112.7*
COc1cc(NC(=O)c2ccccc2Cl)ccc1NC(=O)c1cccs1 | -143.0*
CCOc1ccc(/C=C\C(C)=N\O)cc1 | -149.8*
COc1ccc2[nH]c3c(=O)n(CCc4ccccc4)cnc3c2c1 | -75.6*
Cc1ccc(O)c(-c2cc(-c3ccccc3[N+](=O)[O-])[nH]n2)c1 | -94.8*
O=C1c2ccccc2-c2nc3ccccc3nc21 | -181.9*
CCCCN=Cc1sc2ccc(OCC)cc2c1O | -72.5*
Clc1ccc(Cc2noc(-c3cccs3)n2)cc1 | -132.1*
CC(C)(C)c1ccc(OCC(O)CN2CCOCC2)cc1 (stereo not given) | -119.5*
CN(Cc1ccccc1)C(=O)C(C(=O)c1ccc(F)cc1)n1cc(Cl)ccc1=O (stereo not given) | -67.3*
O=C(N/N=C/c1cc2c(cc1Br)OCO2)c1c[nH]c2ccccc12 | -81.7*
CSc1nnc2c(n1)c(C)nn2-c1cccc(C)c1 | -172.1*
COc1ccc(C(=O)Nc2ccc(N3CCCCC3)cc2)cc1Br | -63.5*
CC(=O)c1sc(NC(=O)c2cccc(C)c2)nc1C | -130.7*
Cc1ccc(-c2nc(-c3ccccn3)no2)cc1Cl | 103.8
CCOCCCNC(=O)c1cc2c(-c3ccc(Cl)cc3)nn(C)c2s1 | -61.5*
Clc1nnc(N/N=C/c2ccccc2)c2ccccc12 | -267.6*
O=C(CSc1n[nH]c(-c2ccccn2)n1)Nc1ccccc1 | 56.8
CC(=O)Nc1sc(NC(=O)c2ccc(Cl)cc2)nc1-c1cccs1 | -72.9*
SMILES | aSyn UTR act
O=C(Nc1ccc(Br)cc1Cl)c1cnccn1 | -69.8*
CCCCC(=O)Nc1ccc(NC(=S)NC(=O)c2cccs2)cc1OC | -106.9*
COc1ccccc1NS(=O)(=O)c1cccc(NC(=O)c2cc3ccccc3oc2=O)c1 | -113.9*
Cc1ccc(-n2nnc(-c3ccnc4ccccc34)n2)cc1 | -190.6*
COc1ccc2c(c1OC)C(=O)N1c3ccccc3COC21 (stereo not given) | -139.9*
C=CCn1cccc(C(=O)Nc2ccc(F)cc2)c1=O | -101.0*
CCOC(=O)c1ccc(Nc2nc(C)cc(C)n2)cc1 | -104.4*
Cc1ccccc1Nc1nc(N)nc(COC(=O)c2cccn2C)n1 | -122.0*
COc1ccc(-c2csc(/C(C#N)=C/Nc3cc4oc5ccccc5c4cc3OC)n2)cc1 | 43.4
N#Cc1cc2c(nc1SCC(=O)Nc1sc3c(c1C#N)CCC3)CCCC2 | -239.9*
OC(COc1ccc2cc(Br)ccc2c1)CN1CCCC1 (stereo not given) | -96.8*
Cc1ccc2oc(-c3ccc(C)c(NC(=S)NC(=O)c4cccs4)c3)nc2c1 | -193.3*
C/C(=N\NC(=O)C1CC1)c1ccc(NC(=O)c2ccc(Br)o2)cc1 | -109.9*
C=CCOC(=O)C1=C(C)NC(SCC)=C(C#N)C1c1ccc(Cl)cc1 (stereo not given) | 67.0
O=C(Nc1ccccc1)Nc1ccc(-n2ccc(C(F)(F)F)n2)cc1 | -276.6*
CCCCCc1nc2c(=O)[nH]c3ccccc3c2o1 | -77.6*
O=[N+]([O-])c1cc(/C=N\Nc2ccccn2)ccc1Cl | -90.5*
CC(C)CNC(=O)c1cc(-c2ccc(Cl)c(Cl)c2)on1 | -117.8*
Cc1cccc(CS(=O)(=O)c2ncc(Cl)c(C(=O)Nc3nnc(C(C)C)s3)n2)c1 | -97.8*
CC(=O)c1ccc(NC(=O)/C(Cl)=C/c2ccccc2)cc1 | -174.7*
O=C(Nc1ccc(CN2CCOCC2)cc1)c1ccc(Cl)cc1Cl | -96.4*
FC(F)(F)c1ccc(C2NCCc3sccc32)cc1 (stereo not given) | -62.9*
N/C(=N\OC(=O)c1ccc2c(c1)OCO2)c1ccc(Cl)cc1 | -165.0*
Cc1[nH]c2ccccc2c1C(=O)CSC(=S)N(C)C | -76.2*
NC(=O)c1ccccc1NC(=O)c1ccc2c(c1)OCO2 | -152.3*
SMILES | aSyn UTR act
COc1ccccc1/C=C/C(=O)NCCc1ccccn1 | -91.7*
CSc1ccc(COC(=O)c2cc([N+](=O)[O-])ccc2N2CCOCC2)cc1 | 66.9
O=C(Nc1ccccn1)Nc1ccccc1Cl | -131.2*
COc1cc(C(=O)N/N=C/c2cn(Cc3ccccc3)c3ccccc23)ccc1O | 57.2
O=[N+]([O-])/C(C(Cl)=C(Cl)Cl)=C(/Sc1ccccc1)N1CCCCC1 | -78.5*
COc1cccc(OCc2cc(C(=O)N(C)Cc3nccn3C)no2)c1 | -142.4*
c1ccc(CCNc2ccnc3cc4ccccc4cc23)cc1 | 116.7
O=c1oc2ccccc2cc1-c1ccc(O)cc1 | -101.1*
O=C(Nc1nc2ccccc2s1)Nc1ccc(F)cc1F | -119.3*
COc1cc(SC)ccc1C(=O)OCC(=O)N1CCCC1 | -73.8*
O=C(Nc1ccnc(-c2cccnc2)n1)c1ccc(Cl)cc1 | -116.7*
O=C(OCc1nc2ccccc2s1)c1ccccc1O | -136.5*
CCCn1nnc(NC(=O)c2ccc(-c3cccc(Cl)c3)o2)n1 | -80.0*
CC(C)c1ccc(NC(=O)c2sccc2-n2cccc2)cc1 | -145.9*
Cc1cc(NC(=O)c2cc(C(C)C)on2)no1 | -139.8*
Cc1ccc(C(=O)c2oc3ccccc3c2N)cc1 | -66.0*
